This test is described as follows: TCF/LEF reporter activation, dose response, orthogonal assay for GSK3b inhibitor project, cell-based, HEK293T, firefly luciferase, dry powder (AID 624086).

Activity calls are given as the source filed them.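 The calls were made as follows: active = fitted half-maximal effect concentration at or below the top concentration tested; inactive = the rest.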

With `CC(C)c1ccc(-c2nn(-c3ccccc3)cc2/C=N/O)cc1`, the call was inactive.
`Cc1ccc(C2C3=C(CC(C)(C)CC3=O)Nc3n[nH]c(C)c32)cc1` (configuration not stated): the molecule was classed as inactive.
The entry for `CC1(C)CC(=O)C2=C(C1)Nc1n[nH]c(C(F)(F)F)c1C2c1cc(F)ccc1OC(F)(F)F` (configuration not stated) is “inactive”; for `COc1ccccc1C1C2=C(CC(C)(C)CC2=O)Nc2n[nH]c(-c3ccccc3)c21` (configuration not stated) it is “inactive”.
Take `COc1ccc(-c2nn(-c3ccccc3)cc2/C=N/O)cc1OC`: the result was inactive.
Consider `CC1(C)CC(=O)C2=C(C1)Nc1n[nH]c(C(F)(F)F)c1C2c1c(F)cccc1F` (configuration not stated), for which the molecule was classed as inactive.
With `Cc1[nH]nc2c1[C@H](c1cccs1)C1=C(CC(C)(C)CC1=O)N2`, the result was inactive.
`Cc1[nH]nc2c1C(C)(c1ccccc1)C1=C(CC(C)(C)CC1=O)N2` (configuration not stated): the molecule was classed as inactive.
Consider `Cc1[nH]nc2nc3c(c(-c4ccccc4)c12)C(=O)CC(C)(C)C3`, for which the result was inactive.
`Cc1ccc(-c2nn(-c3ccccc3)cc2/C=N/O)cc1`: the call was inactive.
Regarding `Cc1[nH]nc2c1C(C)C1=C(CC(C)(C)CC1=O)N2` (configuration not stated), the result was inactive.
Turning to `COc1cccc(C2C3=C(CC(C)(C)CC3=O)Nc3n[nH]c(C)c32)c1` (configuration not stated), the result was inactive.
`COc1ccccc1C1C2=C(CC(C)(C)CC2=O)Nc2n[nH]c(C(C)C)c21` (configuration not stated): the molecule was called inactive.
As for `Cc1[nH]nc2c1C(c1ccc(C#N)cc1)C1=C(CC(C)(C)CC1=O)N2` (configuration not stated), the result was inactive.
Regarding `COc1ccccc1C1C2=C(CCC(C)(C)C2=O)Nc2n[nH]c(C)c21` (configuration not stated), the molecule was classed as inactive.
The result for `CC1(C)CC(=O)C2=C(C1)Nc1n[nH]c(C(F)(F)F)c1C2c1ccc(F)cc1C(F)(F)F` (configuration not stated) reads “inactive”; that for `Cc1[nH]nc2c1C(c1cccs1)C1C(=O)CC(C)(C)CC1=N2` (configuration not stated), “inactive”; that for `COc1ccc(C2C3=C(CC(C)(C)CC3=O)Nc3n[nH]c(C)c32)cc1` (configuration not stated), “inactive”.
The result for `O/N=C/c1cn(-c2ccccc2)nc1-c1ccc2c(c1)OCCO2` reads “inactive”; that for `Cc1[nH]nc2nc3c(c(-c4cccs4)c12)C(=O)CC(C)(C)C3`, “inactive”; that for `Cc1[nH]nc2nc3c(cc12)C(=O)CC(C)(C)C3`, “inactive”.
The result for `Cc1[nH]nc2c1C(c1ccn[nH]1)C1=C(CC(C)(C)CC1=O)N2` (configuration not stated) reads “inactive”; that for `CN(C)Cc1cn(-c2ccccc2)nc1-c1ccccc1`, “inactive”; that for `Cc1[nH]nc2c1C(c1cccnc1)C1=C(CC(C)(C)CC1=O)N2` (configuration not stated), “inactive”.
On to `COc1ccc(-c2nn(-c3ccccc3)cc2CO)cc1`, for which the molecule was classed as inactive.
Regarding `Cc1[nH]nc2c1C(C1CCCCC1)C1=C(CC(C)(C)CC1=O)N2` (configuration not stated), the call was inactive.
The result for `Cc1[nH]nc2c1C(c1ccccn1)C1=C(CC(C)(C)CC1=O)N2` (configuration not stated) reads “inactive”; that for `Cc1[nH]nc2c1C(c1ccc3c(c1)OCO3)C1=C(CC(C)(C)CC1=O)N2` (configuration not stated), “inactive”.
As to `Cc1[nH]nc2c1[C@H](c1ccccc1C(F)(F)F)C1=C(CC(C)(C)CC1=O)N2`, the result was inactive.
As for `COc1ccccc1[C@H]1C2=C(CC(C)(C)CC2=O)Nc2n[nH]c(C(F)(F)F)c21`, the outcome was inactive.
As for `COc1ccccc1C1C2=C(CC(C)(C)CC2=O)Nc2onc(C)c21` (configuration not stated), the molecule was called inactive.
The entry for `CC1(C)CC(=O)/C(=C\c2ccccc2C(F)(F)F)C(=Nc2cc(C(F)(F)F)[nH]n2)C1` is “inactive”.
